{"source": "PubChem BioAssay AID1117361", "about": "(Southern Research Institute, 2015)", "note": "About 900 (25%) of roughly 3,600 compounds were called active. The rule behind the calls is not given here. These entries were drawn from the full list. Measured potencies and affinities stand elsewhere."}
{"target": "Protein Tat (Human immunodeficiency virus type 1 group M subtype B (isolate HXB2)) (UniProt P04608)", "assay": "inhibitors of Tat binding to TAR RNA, dose response, counter-screen for Vif-APOBEC3G degradation inhibitor project, biochemical, fluorescence polarization, FAM-labeled TAR RNA (AID 1117361)", "settings": "outcome: at 100 µM (top of the series) unless noted; series mostly up to 100 µM"}
{"smiles": "CCS(=O)(=O)N1CCC(C(=O)NCc2cccc(OC)c2)CC1", "outcome": "inactive"}
{"smiles": "COc1cccc(CC(=O)Nc2nccs2)c1", "outcome": "inactive"}
{"smiles": "O=C(Cn1cnc2ccccc2c1=O)c1cccs1", "outcome": "inactive"}
{"smiles": "CN(C)c1nc(N)nc(CSc2ncc(Cl)cc2Cl)n1", "outcome": "inactive"}
{"smiles": "Cc1ccccc1CCNC(=O)c1ccc(Cl)c(S(=O)(=O)N2CC(C)OC(C)C2)c1", "note": "(centres undefined)", "outcome": "inactive"}
{"smiles": "COc1ccccc1-n1cnc2cc(NCc3cccs3)ccc21", "outcome": "inactive"}
{"smiles": "COc1ccc(S(=O)(=O)N2CCCCCC2)cc1C(=O)OCC(=O)NC(N)=O", "outcome": "inactive"}
{"smiles": "Cn1c(NC(=O)c2cccs2)cc(=O)n(C)c1=O", "outcome": "inactive"}
{"smiles": "CSc1nc2ccc3nc(NC(=O)c4cccs4)sc3c2s1", "outcome": "inactive"}
{"smiles": "COc1cccc(C(=O)CSc2nc3ccccc3n2CC(=O)N2CCOCC2)c1", "outcome": "inactive"}
{"smiles": "CCCCCCn1c(SCC(=O)c2c(N)n(C)c(=O)n(C)c2=O)nc2ccccc21", "outcome": "inactive"}
{"smiles": "CN(CC(=O)NCCc1ccccc1)S(=O)(=O)c1cccs1", "outcome": "inactive"}
{"smiles": "O=C1CCCC2=C1C(c1ccco1)Nc1ccc3ccccc3c12", "note": "(centres undefined)", "outcome": "inactive"}
{"smiles": "COc1ccc(Br)cc1C1CC(=O)N2CN(Cc3ccccc3)CSC2=C1C#N", "note": "(centres undefined)", "outcome": "inactive"}
{"smiles": "COc1ccc(C2CC(=O)N3CN(c4ccc(C)c(Cl)c4)CSC3=C2C#N)cc1", "note": "(centres undefined)", "outcome": "inactive"}
{"smiles": "CCOC(=O)CCN(Cc1sccc1C)S(=O)(=O)c1ccc(F)cc1", "outcome": "inactive"}
{"smiles": "Cc1ccnc(NC(=O)c2ccc(Cl)c(S(=O)(=O)N3CCCC3)c2)c1", "outcome": "inactive"}
{"smiles": "COc1ccc(NC(=O)Cn2c(=O)sc3ccccc32)cc1", "outcome": "inactive"}
{"smiles": "COc1ccc(Cc2nnc(NC(=O)CSc3ccccc3)s2)cc1", "outcome": "inactive"}
{"smiles": "C[C@@H]1CCCCO[C@H](CN(C)C(=O)c2ccccc2)[C@@H](C)CN([C@H](C)CO)C(=O)c2cc(NC(=O)NC3CCCCC3)ccc2O1", "outcome": "inactive"}
{"smiles": "CCOc1ccc(-n2c(=O)c3c(C)c(C)sc3n(CC(=O)NCc3ccco3)c2=O)cc1", "outcome": "inactive"}
{"smiles": "Cc1cccc(NC(=O)Cn2c(=O)n(Cc3ccco3)c(=N)c3c4c(sc32)COC(C)(C)C4)c1", "outcome": "inactive"}
{"smiles": "CCOC(=O)c1cc([N+](=O)[O-])cc([N+](=O)[O-])c1Sc1ncnc2nc[nH]c12", "outcome": "inactive"}
{"smiles": "CCCCn1c(N)c(N(CCC(C)C)C(=O)C2=NN(c3cc(C)ccc3C)C(=O)CC2)c(=O)[nH]c1=O", "outcome": "inactive"}
{"smiles": "CC(=O)N(C1=C(Cl)C(=O)c2ccccc2C1=O)c1ccc(C(=O)O)cc1", "outcome": "inactive"}
{"smiles": "CCC(C(=O)OCC(=O)Nc1ccc(SC(F)F)cc1)c1ccccc1", "note": "(centres undefined)", "outcome": "inactive"}
{"smiles": "CC(C)CC(c1nnnn1C1CCCCC1)N1CCN(c2ncccn2)CC1", "note": "(centres undefined)", "outcome": "inactive"}
{"smiles": "Cc1ccc(C(c2nnnn2CC2CCCO2)N2CCN(C)CC2)cc1", "note": "(centres undefined)", "outcome": "inactive"}
{"smiles": "CCC(=O)Nc1cc(C(=O)OCC(=O)c2ccccc2Cl)ccc1C", "outcome": "inactive"}
{"smiles": "O=C(NCc1ccc(Cl)cc1)c1ccccc1Oc1ccccc1", "outcome": "inactive"}
{"smiles": "COC(Cc1nnc(SC)n1-c1ccc(Cl)cc1)OC", "outcome": "inactive"}
{"smiles": "CCOC(=O)CSc1nc2c(sc(=S)n2-c2ccccc2OC)c(=O)n1Cc1ccco1", "outcome": "inactive"}
{"smiles": "O=C(O)c1ccc(-n2c(-c3cc(-c4ccco4)[nH]n3)n[nH]c2=S)cc1", "outcome": "inactive"}
{"smiles": "CCCn1c(Sc2nc3c(c(=O)[nH]c(=O)n3C)n2CCC)nc2c1c(=O)[nH]c(=O)n2C", "outcome": "inactive"}
{"smiles": "CCC(C)n1cnc2c(c1=O)c1nc3ccccc3nc1n2-c1ccc2c(c1)OCCO2", "note": "(centres undefined)", "outcome": "inactive"}
{"smiles": "CCCn1nnnc1-c1cccc(Cl)c1", "outcome": "inactive"}
{"smiles": "COc1ccc(C(=O)CSc2nnc3n2CCCN3C(=O)Nc2ccccc2)cc1", "outcome": "inactive"}
{"smiles": "CN(C)c1nc(N)nc(CSc2nc3c(c(=O)n(C)c(=O)n3C)n2Cc2ccccc2F)n1", "outcome": "inactive"}
{"smiles": "CC(=O)Nc1ccc(OCC(O)CNC2CCCC2)cc1", "note": "(centres undefined)", "outcome": "inactive"}
{"smiles": "CC(=O)c1ccc(N2C(=NC(=O)C3CCCO3)SC3CS(=O)(=O)CC32)cc1", "note": "(centres undefined)", "outcome": "inactive"}
{"smiles": "COc1ccccc1C1NC(c2ccccc2OC)C(C)C(=O)C1C", "note": "(centres undefined)", "outcome": "inactive"}
{"smiles": "O=C(c1cccnc1NCc1ccc(F)cc1)N1CCOCC1", "outcome": "inactive"}
{"smiles": "O=C(c1cc2ccccc2oc1=O)N1CCN(c2ccc(N3CCOCC3)nn2)CC1", "outcome": "inactive"}
{"smiles": "CCOc1ccc(C2NC(=O)C(C#N)=C(S)N2c2ccc(OC)cc2)cc1OC", "note": "(centres undefined)", "outcome": "inactive"}
{"smiles": "CC1(CCc2ccc3c(c2)OCO3)NC(=O)c2ccccc2N1", "note": "(centres undefined)", "outcome": "inactive"}
{"smiles": "O=C(COc1ccccc1C(=O)O)Nc1ccc(SC(F)F)cc1", "outcome": "inactive"}
{"smiles": "CCOC(=O)c1c(NC(=O)c2cccs2)sc(C)c1C", "outcome": "inactive"}
{"smiles": "CCCc1cc(=O)[nH]c(SCC(=O)Nc2cc3c(cc2C(C)=O)OCO3)n1", "outcome": "inactive"}
{"smiles": "Cc1cc(NC(=O)CCC(=O)N(CCC(C)C)C(C(=O)NC2CCCC2)c2cccnc2)no1", "note": "(centres undefined)", "outcome": "inactive"}
{"smiles": "COc1ccc2c3c(c(=O)oc2c1OCC(=O)C(C)(C)C)CCCC3", "outcome": "inactive"}
{"smiles": "Cc1cc(C)c2nc(N3CCCN(C(=O)c4cnccn4)CC3)c(C#N)cc2c1", "outcome": "inactive"}
{"smiles": "NS(=O)(=O)c1cccc(NS(=O)(=O)c2ccc(/C=C/C(=O)OCC(=O)c3ccccc3)cc2)c1", "outcome": "inactive"}
{"smiles": "Cc1ccc(-n2nnnc2SCc2ccccn2)cc1C", "outcome": "inactive"}
{"smiles": "Cc1cc(SCC2=NNC(=O)C2)c(Cl)cc1Cl", "outcome": "inactive"}
{"smiles": "Cc1cccc(NC(=O)CC2NC3CCCCC3NC2=O)c1", "note": "(centres undefined)", "outcome": "inactive"}
{"smiles": "O=C(/C=C/c1ccco1)Nc1ccc(Oc2ccccc2)cc1", "outcome": "inactive"}
{"smiles": "O=C(CN1C(=O)CSC1=O)Nc1ccccc1N1CCOCC1", "outcome": "inactive"}
{"smiles": "CCC(=O)N1CCN(c2ccccc2NC(=O)c2cccc(C)c2)CC1", "outcome": "inactive"}
{"smiles": "O=C(/C=C/c1ccco1)NC(=S)Nc1ccc(C(=O)O)cc1", "outcome": "inactive"}
{"smiles": "Cc1ccc2c(c1)CCCN2C(=O)c1cc(C)c(C)s1", "outcome": "inactive"}
{"smiles": "Cc1ccc(NC(=O)C(C)Sc2nc3nc(C)cc(C)n3n2)cc1", "note": "(centres undefined)", "outcome": "inactive"}
{"smiles": "Cc1cc(C)n(-c2ncc(-c3ccccc3)nn2)n1", "outcome": "inactive"}
{"smiles": "C=CCOC(=O)CN1C(=O)c2ccccc2C1=O", "outcome": "inactive"}
{"smiles": "O=C(NC1CCCCC1)c1sc(=S)n2c1[nH]c(=O)c1ccccc12", "outcome": "inactive"}
{"smiles": "Cc1ccc(-n2nnnc2SCn2nnc3ccccc3c2=O)cc1", "outcome": "inactive"}
{"smiles": "Cc1cccc(CCNC(=O)CCc2nc(-c3ccccc3F)no2)c1", "outcome": "inactive"}
{"smiles": "Cc1cc(C)nc(N(C#N)CN2C(=O)c3ccccc3S2(=O)=O)n1", "outcome": "inactive"}
{"smiles": "Nc1ccc(S(=O)(=O)c2cc(O)c3ccccc3c2O)cc1", "outcome": "inactive"}
{"smiles": "CCOC(=O)CS(=O)(=O)c1ccc2ccccc2c1", "outcome": "inactive"}
